Screening results from PubChem.
An excerpt weighted towards active compounds, which were near 1.2% of everything screened.
RGS8-Gao: modulates binding of RGS8 to human Galphao; multiplexed bead flow cytometry; actives lie on both sides; response (percent of control binding), % at 10 µM; 220,000 compounds, 0.34% hits; P09471; in the data active means response below about 60% or above about 140%; inactive means in between;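 further: Galphao activated as the GDP aluminium fluoride complex binding bead-coupled RGS8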
Target sequence (P09471 whole entry, looked up): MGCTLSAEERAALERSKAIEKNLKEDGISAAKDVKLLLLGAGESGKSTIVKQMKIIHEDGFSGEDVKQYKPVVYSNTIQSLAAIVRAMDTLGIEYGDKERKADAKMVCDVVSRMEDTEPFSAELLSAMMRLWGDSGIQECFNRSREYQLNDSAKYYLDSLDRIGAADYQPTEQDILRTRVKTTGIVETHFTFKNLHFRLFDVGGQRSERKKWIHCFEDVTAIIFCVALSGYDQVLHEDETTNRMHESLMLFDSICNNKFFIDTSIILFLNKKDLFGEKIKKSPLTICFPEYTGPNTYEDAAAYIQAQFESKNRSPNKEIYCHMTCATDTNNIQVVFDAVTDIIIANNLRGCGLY
RGS16-Gao: RGS16-Galphao interaction regulator (human). O15492+P09471. binding response (% of control), % at 10 µM. bead-based flow cytometry RGS16-Galphao binding, fluorescence; actives lie on both sides. 220,000 compounds, 0.38% hits; call rule not given here;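 further: Galphao activated by GDP with aluminum fluoride before binding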
Target sequence (O15492 whole entry, looked up): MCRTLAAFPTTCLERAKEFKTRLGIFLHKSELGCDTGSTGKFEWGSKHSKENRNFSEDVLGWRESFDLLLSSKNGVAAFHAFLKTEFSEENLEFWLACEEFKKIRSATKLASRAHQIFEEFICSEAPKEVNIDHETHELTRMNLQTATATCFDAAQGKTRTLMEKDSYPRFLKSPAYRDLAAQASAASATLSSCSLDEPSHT
Target sequence (P09471 whole entry, looked up): as the sequence (P09471 whole entry, looked up) above
Avidin bead fluor: compound fluoresces at 488/530 nm on avidin beads; fluorescence (KMESF) at 10 µM; AID 1775; compound fluorescence 488/530 nm, flow cytometry; stronger effect = higher value; 220,000 compounds, 0.38% hits; in the data active means fluorescence above about 47
GSH bead fluor: GSH bead compound fluorescence profile. GSH beads flow cytometry, compound fluorescence 488/530 nm; stronger effect = higher value. 190,000 compounds, 0.25% hits. fluorescence (KMESF) at 10 µM; in the data active means fluorescence above about 89;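 further: glutathione beads carrying GST-tagged Bcl family fusion proteins plus one bare bead set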
RGS4-Gao reg: modulates binding of RGS4 to human Galphao; P09471; Multiplexed bead flow cytometry; actives lie on both sides; binding response (% of control), % at 10 µM; 220,000 compounds, 0.33% hits; AID 1415; in the data active means binding response below about 49% or above about 150%; inactive means in between;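 further: fluorescent Galphao activated with aluminum fluoride binding bead-coupled RGS4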
RGS7-Gao reg: human RGS7-Galphao interaction regulation; P09471; Multiplexed bead flow cytometry, RGS7-Galphao binding; actives lie on both sides; binding response (% of control), % at 10 µM; 220,000 compounds, 0.35% hits; in the data active means binding response below about 49% or above about 150%; inconclusive means no clear call, values can overlap the other calls; inactive means in between;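 further: fluorescent Galphao held in activated GDP-AlF4 state binding bead-coupled RGS7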
Each line names hits and unclear results; the compound was inactive in the other large screens; [ ] = remark or other dose.

Cc1noc(C)c1COC(=O)c1cccc(N(C)C)c1	none
CCCN1C(=O)c2ccc(C(=O)Nc3cc(C)on3)cc2C1=O	none
O=C1C(c2ccnc3ccccc23)=C(O)c2ccccc21	GSH bead fluor 128
Cc1cc(=O)oc2cc(OCC(=O)N3CCOCC3)ccc12	GSH bead fluor 122
CCOc1ccc(CC(=O)NNC(=S)NC2CCCCC2)cc1OCC	GSH bead fluor 128
Fc1ccc(Cn2nnnc2C(c2ccc(Cl)cc2)N2CCSCC2)cc1 (stereo not drawn)	none
Cc1nnc(-c2cnn(C)c2N)n1Cc1ccccc1F	GSH bead fluor 270
O=C(CC(Nc1ccccc1)C(=O)O)c1ccccc1 (stereo not drawn)	GSH bead fluor 259
CCOC(=O)C1CCCN(C(=O)/C=C/c2ccc(Cl)cc2)C1 (stereo not drawn)	none
CCOC(=O)c1ccc2nc(C)c(CCC(C)=O)c(Cl)c2c1	RGS8-Gao 11, RGS16-Gao 8.4, RGS4-Gao reg 19, RGS7-Gao reg 19
Clc1ccccc1Nc1c2c(nc3ncnn13)CCC2	none
O=C1CC(SC(=Nc2ccccc2)Nc2ccccc2)C(=O)N1c1ccc(Cl)cc1 (stereo not drawn)	none
O=C(CSc1nc2ccccc2c(=O)n1-c1ccccc1)NCc1ccc2c(c1)OCO2	none
Cc1ccc(C(=O)CSc2ccccn2)cc1	Avidin bead fluor 65
COc1ccc(C2NC(=S)N3C(c4ccc(OC)cc4)NC(=S)N23)cc1 (stereo not drawn)	GSH bead fluor 266
CC1(C)CC(=O)C2=C(C1)Nc1ccccc1NC2c1cccnc1 (stereo not drawn)	none
O=C(O)CCC(=O)Nc1nc2nccc(-c3ccccc3)n2n1	RGS7-Gao reg inconclusive (no result: GSH bead fluor)
O=C1c2ccccc2C(=O)c2cc(NC(=O)C3CC3)ccc21	none
Cc1ccc(NC(=O)Cn2cccc2C2=NC(c3ccccc3)CO2)cc1C (stereo not drawn)	none
CC(=O)Nc1cccc(NS(=O)(=O)c2ccccc2[N+](=O)[O-])c1	none
Cc1cc(C)n(-c2nc(NCC(C)O)c3c4c(sc3n2)CCCC4)n1 (stereo not drawn)	Avidin bead fluor 47
O=C1C=C(NNC(=O)c2cccnc2)CC(c2ccco2)C1 (stereo not drawn)	none
CC(C)(C)c1cc(C(=O)Nc2ccccc2)ccn1	GSH bead fluor 103
O=C(CSc1nnc(-c2ccncc2)n1-c1ccc(Cl)cc1)N1CCOCC1	Avidin bead fluor 77
COC(=O)C(Cc1cnc(Cl)s1)(C(=O)OC)c1ccc([N+](=O)[O-])cc1[N+](=O)[O-]	GSH bead fluor 272
CCCCOc1ccc(-c2cc(C(F)(F)F)c(C#N)c(SCC(=O)O)n2)cc1	none
CC(NC(=O)C(=O)N/N=C/c1ccccc1)c1ccccc1 (stereo not drawn)	none
COc1ccc(CC(=O)OCC(=O)Nc2ccc3c(c2)OCO3)cc1	RGS7-Gao reg inconclusive
CCCS(=O)(=O)c1c(S(=O)(=O)CCC)c2ccc(C(N)=O)cn2c1C(=O)c1ccc(OC)cc1	none
Cn1c(N)c(C(=O)COC(=O)CNS(=O)(=O)c2cccc(Cl)c2)c(=O)n(C)c1=O	none
O=C(N/N=C/c1ccc(-c2ccc(S(=O)(=O)Nc3ncccn3)cc2)o1)c1cc2ccccc2cc1O	Avidin bead fluor 50
O=C(/C=C/c1ccc(S(=O)(=O)N2CCOCC2)cc1)OCC(=O)c1ccc([N+](=O)[O-])cc1	RGS7-Gao reg inconclusive (no result: GSH bead fluor)
Cc1ccc(OCC(=O)N2CCc3ccccc32)cc1	none
CCOC(=O)c1[nH]c2ccccc2c1NC(=O)CCN1CCN(C(=O)OCC)CC1	Avidin bead fluor 132
C=CCNS(=O)(=O)c1cccc2cc(C(=O)O)c(O)cc12	Avidin bead fluor 50
O=C(CN1CCOCC1)NCc1ccccc1	Avidin bead fluor 62
CC(=O)Nc1nc(COc2ccccc2)cs1	none
Cc1nc(N2CCN(c3ccccc3)CC2)[nH]c(=O)c1Cc1cccc2ccccc12	Avidin bead fluor 197
CC(=O)OCC(=O)Nc1ccc(Cl)cc1Cl	GSH bead fluor 231
CCCCc1c(C)nc2ccc(C(=O)OCC)cc2c1Cl	none
CCCCn1c(SCC(=O)c2cc(OC)ccc2OC)nc2cc(S(N)(=O)=O)ccc21	GSH bead fluor 260
O=C(NCC1CCCO1)c1ccc2c(=O)n(CC3CCCO3)c(SCC(=O)N3CCCC3)nc2c1 (stereo not drawn)	none
CCCC(=O)Nc1ccc(C(=O)NCc2ccccc2Cl)cc1	GSH bead fluor 137
O=C(Nc1ccc(F)cc1F)NC1CCN(Cc2c(F)cccc2Cl)CC1	RGS7-Gao reg inconclusive (no result: GSH bead fluor)
CC1CC2(CCCCC2)N2C(=O)C(=O)c3cccc1c32 (stereo not drawn)	RGS8-Gao 43.5, RGS4-Gao reg 41.1, RGS7-Gao reg 29.2
Cc1cc(OC(=O)c2ccc(S(=O)(=O)N3CCCCC3)cc2)c([N+](=O)[O-])c(=O)[nH]1	none
O=C(COC(=O)c1ccncc1)NCc1ccccc1	none
O=C(Cn1cnc2ccccc21)OCC(=O)N1CCCc2ccccc21	GSH bead fluor 253
CCOc1ccc(S(=O)(=O)N/N=C(\C)Cc2ccc(OC)cc2)cc1	RGS7-Gao reg inconclusive
O=C(Nc1ccc2c(c1)N(Cc1ccccc1)C(=O)c1ccccc1S2)NC1CC1	none
Cc1ccc2nc(-c3ccc(SCC(=O)Nc4ccc5c(c4)OCCO5)nc3)[nH]c2c1	none
CSc1nc(N)nc(N(C)C)n1	RGS7-Gao reg inconclusive (no result: GSH bead fluor)
Cc1ccccc1-n1nc(C(=O)O)c(C)c(C#N)c1=O	GSH bead fluor 255
COC(=O)c1ccc(/C=C(\C#N)c2ccccn2)cc1	none
CCOc1ccc(OCC)c(NC(=O)C2CCCN(c3ncccn3)C2)c1 (stereo not drawn)	GSH bead fluor 264
O=C1C2CCCN2C(c2cccc(Br)c2)N1c1ccc(F)cc1 (stereo not drawn)	Avidin bead fluor 48
Cc1cc(C(=O)N2CCN(C(c3ccccc3)c3ccccc3)CC2)no1	Avidin bead fluor 52
NC(=O)[C@@H]1CCCCNc2c(I)cc([N+](=O)[O-])cc2C(=O)N[C@@H](CCC(=O)O)C(=O)N[C@@H](CO)C(=O)N1	none
O=C(CN1CCOCC1)N1CCN(S(=O)(=O)c2ccccc2)C1c1ccccc1 (stereo not drawn)	Avidin bead fluor 59
O=C(COC(=O)c1ccncc1)NCCCc1ccccc1	RGS4-Gao reg 154[activator], RGS7-Gao reg 152[activator]
C=CCn1c(SCC(=O)Nc2cccc3ccccc23)nnc1-c1cnccn1	Avidin bead fluor 51
N#Cc1cccc(NC(=O)CC2CCCCC2)c1	GSH bead fluor 260
CC1(C)CC(=O)C=C(Nc2ccc(F)cc2F)C1	none
COc1ccc(-c2cc(-c3ccccc3)nc(SCC(=O)Nc3nccs3)c2C#N)cc1	Avidin bead fluor 56
Nc1cc(N)nc(SCC(=O)N2CCN(S(=O)(=O)c3ccccc3)CC2)n1	RGS7-Gao reg inconclusive (no result: GSH bead fluor)
COc1ccccc1-c1nc2ccccc2c(=O)n1NC(=O)c1cccs1	GSH bead fluor 108
